These results are taken from PubChem BioAssay (EPA / NIEHS).

SMILES strings stand for the structures. “And” between values parts separate entries of the source, which are not always exact repeats. Equal values may be shown once. Inconclusive results are not listed. A structure can be active in one record and inactive in another. The source made the active and inactive calls. The calls were made as follows: active = hit-call score of the fitted dose curve at least 0.9, where 1 is the maximum; inconclusive = response in the unintended direction; inactive = score below 0.9.

As a reminder, the AC50 is the concentration at which the activity in the assay is half-maximal.

Experiment [1] is described as follows: ATG_XTT_Cytotoxicity: Cytotoxicity Assessment in the Attagene TRANS-FACTORIAL HepG2 Assay (AID 2283584). Put shortly: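 XTT readout of cell number in transfected HepG2 cells, 24 h post-dosing; DMSO serves as negative control and baseline, with activity taken as loss of viability signal.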
Experiment [2] can be described thus: TOX21_p53_BLA_p2_viability: Viability Assessment in the Tox21 HCT-116 p53 Agonism Beta-lactamase Assay, Phase 2 (AID 2283591).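 Also: compound exposure lasted 16 h at 37 °C; actives lower the ATP signal meaning cytotoxicity.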 Summed up: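 Cytotoxicity readout: CellTiter-Glo ATP luminescence, 30 min at room temperature, after the beta-lactamase read. Cells were HCT116 exposed 16 h at 37C to compounds pin-transferred at 217-fold dilution from DMSO stocks.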

Experiment [3] addresses Cellular tumor antigen p53 (Homo sapiens) (UniProt P04637). Briefly: TOX21_p53_BLA_p2_ratio: Tox21 HCT-116 p53 Agonism Beta-lactamase Assay, Ratio, Phase 2 (AID 2283592). Summed up: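 In this cell-based reporter format, HCT116 cells were dosed with chemicals delivered from DMSO by 217-fold dilution and incubated 16 h at 37C. Emission at 460 and 530 nm after 2 h CCF4-AM loading provided the ratio, fitted upward versus DMSO.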

The nature of experiment [4]: TOX21_p53_BLA_p3_viability: Viability Assessment in the Tox21 HCT-116 p53 Agonism Beta-lactamase Assay, Phase 3 (AID 2283593).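 Also: cells exposed to compound for 16 h before reading.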 Summed up: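 Cellular ATP was quantified by CellTiter-Glo luminescence, read after 30 min at room temperature. Beforehand, HCT116 cells (4000/well) received compound 5 h post-seeding, 217-fold diluted from DMSO, then incubated 16 h at 37C.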

Experiment [5] addresses Cellular tumor antigen p53 (Homo sapiens) (UniProt P04637). In words: TOX21_p53_BLA_p3_ratio: Tox21 HCT-116 p53 Agonism Beta-lactamase Assay, Ratio, Phase 3 (AID 2283596). Summed up: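 HCT116 p53-bla cells (4000/well) given compound in DMSO (217-fold dilution) after 5 h, incubated 16 h at 37C. CCF4-AM substrate 2 h at room temperature; 460/530 nm emission ratio, gain fitted against DMSO.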

The nature of experiment [6]: TOX21_p53_BLA_p4_viability: Viability Assessment in the Tox21 HCT-116 p53 Agonism Beta-lactamase Assay, Phase 4 (AID 2283597).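 Also: hits lower the luminescence signal meaning cytotoxicity.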 Put shortly: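 We seeded HCT116 p53 reporter cells at 4000/well and waited 5 h. We then added compounds in DMSO at a 217-fold dilution and incubated for 16 h. Viability was read as CellTiter-Glo luminescence after 30 min at RT.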
Experiment [7] deals with Cellular tumor antigen p53 (Homo sapiens) (UniProt P04637). In words: TOX21_p53_BLA_p5_ratio: Tox21 HCT-116 p53 Agonism Beta-lactamase Assay, Ratio, Phase 5 (AID 2283599). Put shortly:
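Beta-lactamase reporter ratio (blue 460 nm over green 530 nm, 405 nm excitation) after 2 h CCF4-AM loading, in HCT-116 cells exposed 16 h at 37 C to compounds pinned at 217-fold dilution. Increases relative to DMSO baseline scored.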

Experiment [8] in a line: TOX21_p53_BLA_p5_viability: Viability Assessment in the Tox21 HCT-116 p53 Agonism Beta-lactamase Assay, Phase 5 (AID 2283600). Summed up:
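Compounds, pinned from DMSO at 217-fold dilution, were left on the cells for 16 h. The viability endpoint was ATP content measured by CellTiter-Glo luminescence, where falling signal reflects cytotoxicity.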

Experiment [9] deals with Cellular tumor antigen p53 (Homo sapiens) (UniProt P04637). In words: TOX21_p53_BLA_p4_ratio: Tox21 HCT-116 p53 Agonism Beta-lactamase Assay, Ratio, Phase 4 (AID 2283601). Summed up: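 Signal is the blue/green (460nm/530nm) ratio of cleaved versus uncleaved CCF4-AM substrate, read after 2 h substrate loading. Cells were HCT116 carrying the p53-responsive beta-lactamase reporter, dosed 16 h at 37C, 5% CO2; CellTiter-Glo measured in parallel.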

Experiment [10] can be described thus: Tanguay_ZF_120hpf_MORT_legacy: (Legacy) Oregon State University Tanguay Lab 120 Hour Post-fertilization zebrafish Assay for Mortality (AID 2283633). Summed up:
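Brightfield scoring of embryo death (binary) at 24 and 120 hpf; static exposure 6–120 hpf, 28C, sealed and foil-covered. Pronase-dechorionated 5D wild-type larvae, single embryo per well. DMSO 0.64% v/v; trimethyltin chloride 5uM positive control.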

Experiment [11] is described as follows: Tanguay_ZF_120hpf_YSE_legacy: (Legacy) Oregon State University Tanguay Lab 120 Hour Post-fertilization zebrafish Assay for Yolk Sac Edema (AID 2283634). Summed up:
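Binary brightfield scoring of yolk sac edema at 120 hpf; DMSO baseline, gain-of-signal fitting. Dechorionated 5D larvae, one per well, static exposure 6–120 hpf, 28C, 0.64% DMSO. Dead embryos not scored.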

Experiment [12] in a line: Tanguay_ZF_120hpf_AXIS_legacy: (Legacy) Oregon State University Tanguay Lab 120 Hour Post-fertilization zebrafish Assay for Body Axis Malformation (AID 2283635). Put shortly: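 Embryos: 5D wild-type, pronase-dechorionated 4 hpf; static exposure 6–120 hpf, 28C, sealed, dark, 1 embryo/well, 0.64% DMSO. 120 hpf axis malformation scored present/absent; dead embryos excluded. Analysed as gain of signal vs DMSO.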

Experiment [13] is described as follows: Tanguay_ZF_120hpf_EYE_legacy: (Legacy) Oregon State University Tanguay Lab 120 Hour Post-fertilization zebrafish Assay for Eye Malformation (AID 2283636). Summed up: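 Read-out is binary presence or absence of eye malformation, scored by brightfield microscopy at 120 hpf. Single larvae were exposed from 6 hpf in embryo medium containing 0.64% DMSO, with DMSO as baseline.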

Experiment [14] can be described thus: Tanguay_ZF_120hpf_SNOU_legacy: (Legacy) Oregon State University Tanguay Lab 120 Hour Post-fertilization zebrafish Assay for Snout Malformation (AID 2283637). Put shortly: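 Snout malformation read as a yes/no call on brightfield images of 120 hpf larvae (Tropical 5D strain). Static exposure began at 6 hpf on dechorionated embryos in 0.64% DMSO, with gain of signal analysed versus DMSO controls.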

The nature of experiment [15]: Tanguay_ZF_120hpf_JAW_legacy: (Legacy) Oregon State University Tanguay Lab 120 Hour Post-fertilization zebrafish Assay for Jaw Malformation (AID 2283638). Put shortly:
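Binary jaw-malformation calls at 120 hpf by brightfield imaging; DMSO (0.64% v/v) = baseline. Embryos: 5D wild-type, pronase-dechorionated, one per well from 6 hpf, static exposure, 28C, sealed, dark.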

A short description of experiment [16]: Tanguay_ZF_120hpf_OTIC_legacy: (Legacy) Oregon State University Tanguay Lab 120 Hour Post-fertilization zebrafish Assay for Otic Vesicle Malformation (AID 2283639). Put shortly: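 Tropical 5D wild-type zebrafish embryos were exposed statically in sealed, foil-covered plates at 28C until 120 hpf, with 0.64% (vol/vol) DMSO final. Otic vesicle malformation was scored present/absent by brightfield microscopy, with DMSO as baseline.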

The nature of experiment [17]: Tanguay_ZF_120hpf_SOMI_legacy: (Legacy) Oregon State University Tanguay Lab 120 Hour Post-fertilization zebrafish Assay for Somite Malformation (AID 2283647). Summed up:
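Binary brightfield scoring of somite defects at 120 hpf in 5D wild-type larvae; one dechorionated embryo per well, static exposure from 6 hpf, 28C, sealed and dark. Final DMSO 0.64%; trimethyltin chloride 5uM positive control.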

A short description of experiment [18]: Tanguay_ZF_120hpf_CFIN_legacy: (Legacy) Oregon State University Tanguay Lab 120 Hour Post-fertilization zebrafish Assay for Caudal Fin Malformation (AID 2283649). Put shortly: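 Dechorionated 5D wild-type zebrafish, static exposure 6–120 hpf, 28C, sealed and dark, 0.64% v/v DMSO final. Binary fin-malformation call at 120 hpf, brightfield; gain of signal vs DMSO baseline.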

Experiment [19] can be described thus: Tanguay_ZF_120hpf_PE_legacy: (Legacy) Oregon State University Tanguay Lab 120 Hour Post-fertilization zebrafish Assay for Pericardial Edema (AID 2283640). Summed up: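 Static waterborne exposure, 5D wild-type embryos, 28C, to 120 hpf; final DMSO 0.64% (vol/vol). Binary PE call at 120 hpf by brightfield; fitted upward vs DMSO baseline. 5uM trimethyltin chloride as positive control.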

Experiment [20] is described as follows: Tanguay_ZF_120hpf_PFIN_legacy: (Legacy) Oregon State University Tanguay Lab 120 Hour Post-fertilization zebrafish Assay for Pectoral Fin Malformation (AID 2283648).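 Also: each larva judged yes or no for fin defect by brightfield with dead larvae skipped.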 Put shortly: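 5D WT zebrafish; pronase dechorionation 4 hpf; 1 embryo/well at 6 hpf; static exposure to 120 hpf, 28C, sealed, foil-covered; final DMSO 0.64% v/v; 5 uM trimethyltin chloride positive control; fin defect scored yes/no.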

Sequence of Cellular tumor antigen p53 (Homo sapiens) (P04637 whole entry, looked up): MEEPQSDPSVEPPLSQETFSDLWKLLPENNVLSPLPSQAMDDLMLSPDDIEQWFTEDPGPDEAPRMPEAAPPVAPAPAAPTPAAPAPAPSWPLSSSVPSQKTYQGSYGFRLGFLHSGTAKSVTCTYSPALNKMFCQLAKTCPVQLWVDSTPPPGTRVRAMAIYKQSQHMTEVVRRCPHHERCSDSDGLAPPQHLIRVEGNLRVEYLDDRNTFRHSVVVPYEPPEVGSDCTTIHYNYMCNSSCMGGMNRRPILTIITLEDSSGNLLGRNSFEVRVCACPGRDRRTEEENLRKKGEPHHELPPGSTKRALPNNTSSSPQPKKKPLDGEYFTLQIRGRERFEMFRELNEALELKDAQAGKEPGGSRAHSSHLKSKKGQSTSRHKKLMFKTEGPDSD

As to `ClC1C(Cl)C(Cl)C(Cl)C(Cl)C1Cl` (configuration not stated), the compound was classed as inactive in [1], in experiment [2], in experiment [3], in experiment [4], in experiment [5] and in experiment [6]. Also, the outcome in experiment [7], in experiment [8], in experiment [9], in experiment [10], in experiment [11] and in experiment [12] was inactive. Further, the compound was called inactive in [13], in experiment [14], in [15], in experiment [16], in [17] and in [18]. The concentration at half-maximal activity (AC50) was 72.6 µM (active) in [6] and 86.7 µM (active) in experiment [7].
`COc1nn(CSP(=S)(OC)OC)c(=O)s1`: the result in experiment [2], in experiment [3], in [4], in experiment [5], in experiment [6] and in experiment [7] was inactive. The outcome in [8], in experiment [9], in experiment [10], in [11], in experiment [12] and in experiment [13] was inactive. Further, the compound was classed as inactive in experiment [14], in [15], in experiment [16], in [17] and in experiment [18].
Take `COC(=O)c1ccccc1S(=O)(=O)NC(=O)Nc1nc(C)nc(OC)n1`: the call in experiment [1], in experiment [2], in experiment [3], in experiment [4] and in experiment [9] was inactive.
On to `COP(=S)(OC)Oc1ccc([N+](=O)[O-])cc1`, for which the result in experiment [1], in experiment [2], in experiment [3], in [4], in [5] and in [6] was inactive. For the same compound, the outcome in experiment [7], in experiment [9], in experiment [10], in experiment [11], in experiment [12] and in experiment [13] was inactive. For the same compound, the compound was classed as inactive in experiment [14], in experiment [15], in experiment [16], in experiment [17] and in [18].
As for `O=S1OCC2C(CO1)C1(Cl)C(Cl)=C(Cl)C2(Cl)C1(Cl)Cl` (configuration not stated), the outcome in experiment [1], in [4], in experiment [5], in [10], in experiment [11] and in [12] was inactive. Further, the compound was called inactive in experiment [13], in [14], in [15], in [16], in experiment [17] and in experiment [18]. Besides, the AC50 was 46.1 µM (active) and 81.5 µM (active) in experiment [2]; 73.9 µM (active) and 86.2 µM (active) in experiment [3]; 54.1 µM (active) in experiment [4]; 70.9 µM (active) and 85.8 µM (active) in experiment [6]; 87.3 µM (active) and 73.3 µM (active) in experiment [7]; 75.3 µM (active) and 70.2 µM (active) in experiment [8]. Further, the AC50 in experiment [9] is 69.2 µM (active) and 74.9 µM (active).
In the case of `COP(=S)(OC)Oc1ccc(SC)c(C)c1`, the compound was classed as inactive in experiment [1], in experiment [2], in experiment [3], in experiment [4], in [5] and in experiment [6]. In addition, the result in [7], in experiment [8], in experiment [9], in [10], in experiment [11] and in experiment [12] was inactive. The outcome in [13], in experiment [14], in experiment [15], in experiment [16], in experiment [19] and in experiment [20] was inactive. In addition, the compound was called inactive in [18].
